# Data taken from the supplement of paper PMC3334620.
# Over roughly 33,000 sequences, “E-score (-0.5 to 0.5)” has its median near -0.015; the highest 2% begin near 0.3. The full list was thinned out, with the highest values kept by preference.
# Target: T1, Abf1 (UniProt P14164)
# T1 sequence: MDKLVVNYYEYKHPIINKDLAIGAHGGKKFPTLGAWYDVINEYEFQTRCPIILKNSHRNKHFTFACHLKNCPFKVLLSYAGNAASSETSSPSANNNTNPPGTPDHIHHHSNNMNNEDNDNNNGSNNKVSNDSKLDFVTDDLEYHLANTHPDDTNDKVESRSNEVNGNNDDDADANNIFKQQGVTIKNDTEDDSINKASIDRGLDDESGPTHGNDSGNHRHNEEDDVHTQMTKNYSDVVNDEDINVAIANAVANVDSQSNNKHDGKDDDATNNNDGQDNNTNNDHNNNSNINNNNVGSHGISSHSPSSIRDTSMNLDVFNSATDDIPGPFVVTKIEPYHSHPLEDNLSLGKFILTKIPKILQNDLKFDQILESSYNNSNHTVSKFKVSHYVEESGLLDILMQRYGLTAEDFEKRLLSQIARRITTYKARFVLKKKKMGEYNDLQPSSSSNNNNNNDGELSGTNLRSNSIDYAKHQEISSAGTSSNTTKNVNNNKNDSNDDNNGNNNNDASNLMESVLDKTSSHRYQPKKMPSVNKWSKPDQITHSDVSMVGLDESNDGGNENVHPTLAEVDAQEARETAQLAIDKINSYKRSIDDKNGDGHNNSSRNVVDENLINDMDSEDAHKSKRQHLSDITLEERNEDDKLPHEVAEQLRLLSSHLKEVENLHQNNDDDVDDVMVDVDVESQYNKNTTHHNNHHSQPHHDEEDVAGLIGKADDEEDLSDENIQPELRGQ
# Experiment: PBM E-score (8-mer binding enrichment) (E-score (-0.5 to 0.5)); higher = stronger / more preferred TF binding
# Conditions: protein concentration: 200 nM; construct: GST-full length
# Procedure, shortened: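 Each ungapped eight-base word and its reverse complement, pooled, received an E-score from the Universal PBM Analysis Suite. Underlying scans, normalised with masliner, recorded fluorescent anti-GST bound to GST-tagged yeast transcription factors. These were applied at about 100-200 nM to universal all-10-mer Agilent arrays double-stranded by primer extension.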
row,Sequence,PBM E-score
1,ACGATATA,0.289
2,AGATATCA,0.3
3,CCGTTTGC,-0.0132
4,TACAGCCA,-0.224
5,TATGATAA,0.258
6,GGCCGTAA,0.121
7,AGATGATC,0.176
8,CGAGCAAA,0.179
9,AGGTCGAT,0.132
10,ACGTAGAC,0.0202
11,ACCTTGGG,-0.0211
12,AGAATGAC,0.255
13,CTGTACAA,0.109
14,GAGAGGAC,-0.077
15,ATCCACAC,-0.103
16,AATCACGA,0.309
17,CAATGAGA,-0.0863
18,ATTCTGTA,0.14
19,AGACAAGC,-0.0992
20,CCCACGAG,0.0399
21,AGTCGAAT,-0.178
22,AATGATAA,0.408
23,GGGAGGCA,-0.284
24,TCGTCGAA,0.355
25,CCAAACCG,-0.0285
26,ATGGAAAA,0.177

row,Sequence,PBM E-score
1,AAGAGGAA,-0.0719
2,TGTCGTAA,0.103
3,CTACATAA,-0.118
4,GGTTAACA,-0.138
5,GCGAAAGA,-0.024
6,CGTGGTAC,0.161
7,GAGCGATA,0.223
8,TATGATGA,0.313
9,ATCTACGG,0.344
10,AACGTACG,0.222
11,GCAGGCAC,-0.145
12,AAAGGCAG,0.17
13,AACAGCAC,-0.13
14,CGATTGGA,-0.00974
15,GATGCCAC,0.049
16,ACGTGATA,0.318
17,ATATCGTA,0.203
18,GCCTAGGA,-0.178
19,GCCGTACA,0.294
20,CATATCAA,0.222
21,CGTATTTA,0.335
22,CTCTCGTC,0.011
23,AGGTGACC,0.14
24,GGGATATA,-0.045
25,ATGATGTA,0.272
26,ATATCATC,0.408

row,Sequence,PBM E-score
1,GTTGGTCA,0.221
2,ACTCGAGA,-0.0317
3,CTCTCACC,-0.0855
4,CCAGCACA,-0.0686
5,TCGATAAA,0.207
6,ACGATGCG,0.07
7,ATACGGAA,0.299
8,GGTCATAC,-0.0499
9,ACCGTGCG,0.315
10,CTAGATCA,0.161
11,GTGAAAAC,0.138
12,CTGATCAA,-0.114
13,CACAGTTA,0.164
14,ACCCTACT,-0.231
15,TCGACGAA,0.349
16,ATGTCATG,0.349
17,CTGATGAC,0.203
18,AAATTCGG,0.0545
19,AGACCTAA,-0.206
20,ATATCGCA,0.144
21,ACTGACTC,-0.262
22,AAATGAGG,0.0174
23,AGGACGAC,0.12
24,TCGGACGA,0.325
25,GTTCGTGA,0.254
26,AGATTTCA,-0.0514

row,Sequence,PBM E-score
1,GGTCGCCA,-0.074
2,GTATATCA,0.386
3,ACCGCTGA,-0.057
4,AAGTTGTG,-0.0478
5,AACGCTGT,0.00818
6,CTATAATA,-0.0104
7,CTGATACA,0.0567
8,CTGATAAA,0.112
9,TATGCACA,0.018
10,ATCGCTAA,0.28
11,CCAGTGAG,-0.251
12,CCGACGAA,0.205
13,CATTAGGC,0.0172
14,CTACGAAA,0.122
15,TACGATAA,0.179
16,GAGTGATC,0.327
17,GGGACAAC,-0.0272
18,ATACGGGG,0.172
19,CATCACTC,0.385
20,GAAATCAA,0.0471
21,GGTGATTA,0.242
22,CGATGACA,0.319
23,GCTAAAGC,-0.16
24,AGCGTTTA,-0.153
25,TTATTAAA,0.116
26,AGTATAAG,0.0186

row,Sequence,PBM E-score
1,CCACGAAG,0.0703
2,ATCACGAA,0.256
3,AGTGATAA,0.445
4,AGCTACAA,-0.101
5,AACATCAG,0.0871
6,ACCGTATG,0.27
7,GTACACGA,0.362
8,GGGTACGA,0.0568
9,CGATCACC,0.0211
10,TCAATAGA,-0.172
11,CATCATGG,0.101
12,ATCGTATA,0.326
13,CTCACGTC,0.0288
14,AGTACGTC,0.125
15,ACTGACAT,0.0708
16,AGTCACTC,0.232
17,AATACGAT,0.276
18,CAAGTGAC,0.242
19,ACTGGTCT,-0.176
20,ATGTGAAG,0.164
21,ACCACTAA,-0.0853
22,CGTCGTAA,0.392
23,CGTTATAC,0.303
24,ACGAACGA,0.314
25,ATATACGG,0.339
26,CCTATTCC,-0.139

row,Sequence,PBM E-score
1,CGACGAAA,0.363
2,AGTCGTGA,0.249
3,CCGCACGA,0.376
4,GGCGGAGA,-0.00874
5,GCACCGTA,0.0841
6,CGAGGTGA,0.129
7,CCGGTTCC,-0.286
8,CACGCTCC,-0.00778
9,AACACTAG,0.151
10,AGGACCCC,-0.0335
11,ATACTTGA,-0.0426
12,ACACAAAC,0.0247
13,CCTCCAGC,-0.322
14,GCTATGCA,-0.102
15,CCGTCGTA,0.282
16,AGATTCCC,-0.0908
17,ACGGGTGG,0.0777
18,AAGTGACA,0.394
19,ACCTAACC,0.0492
20,AAACTCAA,0.0218
21,CGATTCAC,0.192
22,CCGATATC,0.21
23,ATATAAAA,0.185
24,GTTCTTAA,0.124
25,CCGCCATA,-0.072
26,CAACCTCA,-0.0877

row,Sequence,PBM E-score
1,AGGGTGAT,0.335
2,GTTAGCAA,0.104
3,ATTTCCGG,0.0492
4,GCACACGC,-0.209
5,CGCATTTC,-0.0669
6,CACGAGTC,0.0257
7,CTATGCAC,0.178
8,AACGATAA,0.294
9,GGGAACCA,-0.249
10,AGCATCAC,-0.0618
11,GAGACATA,0.0808
12,ATGAAGAG,0.0548
13,CAGTGATA,0.377
14,ATTATGCG,0.303
15,AGCGAGAA,-0.0126
16,GTTAGTGA,0.17
17,ACACGACC,-0.00503
18,CGCCGTTA,0.14
19,TCGACGCA,0.113
20,GTTTATTA,0.0803
21,CTGAATCA,-0.0743
22,TGAATTCA,0.171
23,AGCACTAG,0.0299
24,AAGATCGC,0.169
25,GCTCACGA,0.125
26,ACGTACGG,0.328

row,Sequence,PBM E-score
1,ACGACGAC,0.292
2,CTTCACGA,0.2
3,AGGTACGA,0.0832
4,GAGCCCCC,-0.283
5,ACGAACCC,0.0128
6,GAGGTCGC,0.0116
7,CCCCATCA,-0.235
8,GGACAAAA,-0.0523
9,AGTATAAA,0.252
10,GATCACAA,0.26
11,CGTACGAC,0.417
12,ATGATAGA,0.103
13,CATGATGA,0.365
14,AGTGCGAA,-0.196
15,AAGTGATT,0.347
16,AGTACTCA,-0.0128
17,CGGGGAGC,-0.00752
18,CAGACCAA,-0.132
19,ACCTGCGT,-0.045
20,GGCCGTAC,0.367
21,TCGTAAGA,0.154
22,CCTCGTAA,0.131
23,ATGACGAA,0.319
24,TCACTACA,0.344
25,CATGTACG,0.319
26,GGTCGACA,-0.106

row,Sequence,PBM E-score
1,TACGCGCA,0.0188
2,CATCACGC,0.191
3,TGACGACA,0.361
4,CAGATCAC,0.284
5,CTCATTAA,0.148
6,AGTACTGA,-0.0709
7,ACTTCAGC,-0.124
8,CGTGACGA,0.351
9,GAAACGAC,0.153
10,AACGACAC,0.238
11,CTTTCGTA,0.376
12,ACCGATAT,0.0499
13,ATTACGAA,0.281
14,CAATGATC,0.31
15,ATTTTCCG,0.1
16,CCGCACGG,0.0967
17,ATCGTGTA,0.376
18,AATGATCC,0.0166
19,ACGTGATG,0.215
20,ACGTCTAA,0.196
21,AGCAGTAC,-0.0878
